Test results taken from PubChem BioAssay (NCATS).
Results filed as inconclusive are left out. Entries that show only a call come without a potency. Active and inactive are the calls of the source. Calls come from the whole dose curve; as a rule, active = well fitted inhibition curve with a large enough effect; inconclusive = small, poorly fitted or top-dose-only effect; inactive = flat fitted curve, though single readings scatter.

system: Zika virus NS2B-NS3 protease; experiment: Primary screen GU AMC qHTS for Zika virus inhibitors (AID 1347154); details: Zika NS2B-NS3 unlinked protease, AMC fluorogenic substrate; series mostly up to 54.1 µM; note: nearly all actives have a fitted effect of over 70% in size
Method in brief: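 Unlinked Zika NS2B hydrophilic domain–NS3 protease complex at 25 nM in 10 mM Tris-HCl pH 8.0, 0.01% Tween 20, with an AMC peptide substrate. Fluorescence change (340/450 nm) over 15 min at room temperature, normalized to controls, fitted to 4-parameter Hill.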
Potency is the fitted concentration of half-maximal effect.

Row | SMILES | Potency
1 | CC1Sc2c(C(=O)O)c(=O)c3cc(F)c(N4CCNCC4)cc3n21 (configuration not stated) | inactive
2 | CN1CCC(N(Cc2ccccc2)c2ccccc2)CC1 | inactive
3 | CC(C)(C)OC(=O)c1ncn2c1[C@@H]1CCCN1C(=O)c1c(Br)cccc1-2 | inactive
4 | CCOC(=O)C(c1c(O)c2ccccc2oc1=O)c1c(O)c2ccccc2oc1=O | inactive
5 | COc1ccc2[nH]cc(CCN(C(C)C)C(C)C)c2c1 | inactive
6 | CCC1(c2cccc(O)c2)CCCCN(C)C1 (configuration not stated) | inactive
7 | CC1=C2[C@H]3OC(=O)[C@@H](C)[C@@H]3CC[C@@]2(C)C=CC1=O | inactive
8 | Sc1ccccc1Cl | inactive
9 | CN(C)CCc1c[nH]c2cccc(O)c12 | inactive
10 | Cc1cccc(Cc2cnc[nH]2)c1C | inactive
11 | C[N+](C)(C)CCOC(=O)C(O)(c1ccccc1)c1ccccc1 | inactive
12 | CCOC(=O)C1(c2ccccc2)CCN(CCc2ccc(N)cc2)CC1 | inactive
13 | COc1cc(CC(C)N)cc2c1OCO2 (configuration not stated) | inactive
14 | CC(C)NCC(O)c1ccc(N)c(C#N)c1 (configuration not stated) | inactive
15 | COc1cc(N)c(Cl)cc1C(=O)NC1CN2CCC1CC2 (configuration not stated) | inactive
16 | CCC(=O)C(CCN(C)C)(c1ccccc1)c1ccccc1 | inactive
17 | CCO[C@H]1O[C@@H]2OC3(C)CC[C@H]4[C@H](C)CC[C@@H]([C@H]1C)[C@@]24OO3 | inactive
18 | CCS(=O)(=O)C(C)(C)S(=O)(=O)CC | inactive
19 | C[C@]12CC[C@H]3[C@@H](CCC4=CC(=O)CC[C@@H]43)[C@@H]1CC[C@@H]2O | inactive

Row | SMILES | Potency
20 | CCCN(CCC)CCc1c[nH]c2ccccc12 | inactive
21 | CC[C@]1(O)CC[C@H]2[C@@H]3CCC4=CCCC[C@@H]4[C@H]3CC[C@@]21C | inactive
22 | C[C@@H]1CN(C2CCC(C#N)(c3ccc(F)cc3)CC2)CC[C@]1(C(=O)O)c1ccccc1 (some centres not stated) | inactive
23 | COc1cc(CC(C)N)c(OC)cc1Br (configuration not stated) | inactive
24 | CCc1cc(OC)c(C[C@H](C)N)cc1OC | inactive
25 | CC(C(O)c1ccccc1)N(C)C/C=C/c1ccccc1 (configuration not stated) | inactive
26 | C[N+]1(C)[C@@H]2CC[C@H]1CC(OC(=O)C(CO)c1ccccc1)C2 (some centres not stated) | inactive
27 | CCC(=O)OC1(c2ccccc2)CCN(C)CC1 | inactive
28 | ClCCCN1CCN(c2cccc(Cl)c2)CC1 | inactive
29 | O=C(O)Cc1ccccc1 | inactive
30 | COc1ccc(OC)c(CC(C)N)c1 (configuration not stated) | inactive
31 | CCNc1nc(Cl)nc(NCC)n1 | inactive
32 | Oc1ccc([C@H]2CNCc3c2ccc(O)c3O)cc1O | 10.2 µM (active)
33 | N#Cc1nn(-c2c(Cl)cc(C(F)(F)F)cc2Cl)c(N)c1S(=O)C(F)(F)F (configuration not stated) | inactive
34 | C[C@H]1CNCCc2ccc(Cl)cc21 | inactive
35 | Oc1c(Br)cc(Br)cc1Br | inactive
36 | COc1ccc2c3c1O[C@H]1[C@@H](O)C=C[C@H]4[C@@H](C2)N(C)CC[C@@]341 | inactive
37 | C[C@H]1C(=O)O[C@@H]2CCN3CC=C(COC(=O)[C@](C)(O)[C@]1(C)O)[C@H]23 | inactive
